In PubChem BioAssay:

Target: Tumor necrosis factor receptor superfamily member 10B (Homo sapiens) (UniProt O14763)
Experiment: viability loss of caspase-8 NB7 cells with TRAIL – with/without TRAIL, luminescence panel, confirmation (AID 651596)
Conditions: NB7 neuroblastoma + caspase-8, TRAIL sensitization, NB7 Caspase-8, with TRAIL, mean of runs, at 10 µM, stronger effect = higher value

Tumor necrosis factor receptor superfamily member 10B (Homo sapiens), sequence (O14763 whole entry, looked up): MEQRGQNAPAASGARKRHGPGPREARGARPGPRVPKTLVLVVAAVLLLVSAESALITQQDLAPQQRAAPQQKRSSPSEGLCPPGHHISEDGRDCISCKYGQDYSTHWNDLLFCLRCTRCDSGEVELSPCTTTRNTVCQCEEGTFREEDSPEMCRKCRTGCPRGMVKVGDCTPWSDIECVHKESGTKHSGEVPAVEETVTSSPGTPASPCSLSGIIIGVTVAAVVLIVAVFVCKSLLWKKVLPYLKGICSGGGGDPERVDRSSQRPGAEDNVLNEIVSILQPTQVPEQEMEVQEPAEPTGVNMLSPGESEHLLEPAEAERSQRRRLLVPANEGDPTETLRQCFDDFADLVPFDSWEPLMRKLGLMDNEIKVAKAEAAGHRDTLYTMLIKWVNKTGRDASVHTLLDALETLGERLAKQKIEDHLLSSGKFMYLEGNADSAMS

Row | SMILES | activity [%]
1 | O=C(CCl)N=c1sccn1Cc1ccccc1Cl | 99.6
2 | CCOc1ccc2cc(C#N)c(SCC(=O)OC)nc2c1 | 57.9
3 | CCC(=O)Nc1cccc(-c2ccc(N3CCCCC3)nn2)c1 | 85.5
4 | Cc1ccc(-n2cc(C(=O)c3ccccc3O)cn2)cc1 | 52
5 | N#Cc1ccccc1N/C=C/C(=O)c1ccc(Cl)cc1 | 48.7
6 | CCOc1ccc(C(=O)Nc2nnc(SCC(=O)NCC3CCCO3)s2)cc1 (configuration not stated) | 96.1
7 | COc1ccccc1-c1cc2nc(-c3ccccc3)cc(N3CCN(C(=O)c4ccoc4)CC3)n2n1 | 78.4
8 | Cn1cc(S(=O)(=O)CC(=O)N2CCCc3ccccc32)c2ccccc21 | 1.93
9 | Cc1ccc(C(=O)Nc2ccc3ccccc3n2)cc1 | 58.6
10 | O=c1[nH]c(Nc2nc3ccccc3o2)nc2c1CCCC2 | 79.8
11 | CCC(=O)N1CCCc2cc(S(=O)(=O)N3CCN(c4ccccc4F)CC3)ccc21 | 17.2
12 | Cc1cccc(-n2ncc3c(N4CCOCC4)ncnc32)c1 | 85.7
13 | C=CCNC(=O)c1ccc2c3n(nc2c1)-c1ccccc1CO3 | 89.8
14 | O=C(O)c1ccc(N/N=C/c2cc3cc4c(cc3nc2Cl)OCCO4)cc1 | 96.3
15 | Nc1nc(N)c2c(ccc3nccc32)[nH]1 | 73.3
16 | Cc1ccc(C2CC(c3cccs3)=NN2C(=O)CCl)cc1 (configuration not stated) | 98.8
17 | N#CCCCC#Cc1ccc2c(c1)COc1c3ccccc3nn1-2 | 78.1
18 | CCOc1cc(C(=O)O/N=C(\N)c2ccccn2)cc(OCC)c1OCC | 91.1
19 | O=C(Oc1c(CN2CCOCC2)cc(Cl)c2cccnc12)c1ccc(F)cc1 | 53.5
20 | COc1cc(OC)nc(Nc2nc(C(N)Cc3ccc(C(F)(F)F)cc3)cs2)n1 (configuration not stated) | 33.2
21 | O=[N+]([O-])c1ccc(-c2nc(C(Cl)Cl)c3ccccc3n2)cc1 | 56.8
22 | NC(c1csc(NC(=O)Nc2cccc(C(F)(F)F)c2)n1)C1CCCCC1 (configuration not stated) | 56.4

Tested on: not listed separately
Experiment: as above
Conditions: NB7 neuroblastoma + caspase-8, without TRAIL, NB7 Caspase-8, without TRAIL, mean of runs, at 10 µM

Row | SMILES | activity [%]
23 | CC(C)(C)OC(=O)NCCCCCNC(=O)c1[nH]cnc1C(=O)Nc1cc(Br)ccc1F | 63.6
24 | O=[N+]([O-])c1c(Nc2cccc(O)c2)cc(Cl)c2nonc12 | 99.5
25 | CCC(COC)Oc1cc(NCc2ccccc2)c2ncn(C(C)C)c2c1 (configuration not stated) | -13.1
26 | CC(C)(C)C(=O)Nc1cccc(-c2nc3ccccc3c(=O)o2)c1 | 61.9
27 | Cc1ccc(NC(=O)Cn2ncc(Cl)c(Cl)c2=O)cc1S(=O)(=O)N1CCCCC1 | 99.5
28 | COc1ccc(-c2ccc(SC)nn2)cc1 | 90.2
29 | CCc1ccc2nc(N(CCCN(C)C)C(=O)c3ccc(S(=O)(=O)N4CCc5ccccc5C4)cc3)sc2c1 | 64
30 | COc1ccc2nc(Nc3nc(-c4cc5ccccc5oc4=O)cs3)sc2c1 | 47.4
31 | C#Cc1ccc([C@@H]2C=C(C(=O)Nc3ccccc3)O[C@H](OCC)[C@H]2CCCO)cc1 | 91.5
32 | COc1ccc2oc(C(=O)N3CCc4ccccc43)c(C)c2c1 | 82.4
33 | O=C(N/N=C/c1cc(O)ccc1[N+](=O)[O-])c1ccc2c(c1)OCCO2 | 87.7
34 | Nc1cnnc(N/N=C\c2ccccc2)c1Cl | 19.8
35 | Cc1c(C(=O)Nc2cccc([N+](=O)[O-])c2)csc1-c1ccccc1 | 48.1
36 | COc1ccccc1-c1cc2nc(-c3ccccc3)cc(N3CCN(C(=O)c4ccco4)CC3)n2n1 | 66
37 | Cc1ccnc(NC(=O)c2sc3ccccc3c2Cl)c1 | 90.8
38 | CN(C(=S)NC(=O)c1ccc(Cl)cc1)C1CCCCC1 | 60
39 | Nc1ccc(-c2nc3ncccc3o2)c(Cl)c1 | 32.2
40 | Cc1ccc(-c2nc3ccccc3[nH]2)s1 | 58.2
41 | O=C(CCl)N=c1sccn1Cc1ccccc1Cl | 98.9
42 | CCOc1ccc2cc(C#N)c(SCC(=O)OC)nc2c1 | 50.3
43 | CCC(=O)Nc1cccc(-c2ccc(N3CCCCC3)nn2)c1 | 84.5
44 | Cc1ccc(-n2cc(C(=O)c3ccccc3O)cn2)cc1 | 38.6
45 | N#Cc1ccccc1N/C=C/C(=O)c1ccc(Cl)cc1 | 53.1
46 | CCOc1ccc(C(=O)Nc2nnc(SCC(=O)NCC3CCCO3)s2)cc1 (configuration not stated) | 96.3
47 | COc1ccccc1-c1cc2nc(-c3ccccc3)cc(N3CCN(C(=O)c4ccoc4)CC3)n2n1 | 62.7
48 | Cn1cc(S(=O)(=O)CC(=O)N2CCCc3ccccc32)c2ccccc21 | -0.4
49 | Cc1ccc(C(=O)Nc2ccc3ccccc3n2)cc1 | 58.2
50 | O=c1[nH]c(Nc2nc3ccccc3o2)nc2c1CCCC2 | 57
51 | CCC(=O)N1CCCc2cc(S(=O)(=O)N3CCN(c4ccccc4F)CC3)ccc21 | 1.9
52 | Cc1cccc(-n2ncc3c(N4CCOCC4)ncnc32)c1 | 88.5
